Screening results (PubChem)
This is a sample that favours compounds with a hit; in the whole collection about 21% have one here.
DT40 TDP1 no CPT – qHTS for Inhibitors of human tyrosyl-DNA phosphodiesterase 1 (TDP1): qHTS in cells in absence of CPT. DT40 Tdp1-/- hTDP1 cells, no CPT, ATP luminescence, 48 h. Potency, µM (top dose mostly 46.2 µM), inactives show top-dose activity change, negative = growth inhibition, hits mostly inhibitors. 420,000 compounds, 15% hits. AID 686978, 2013; further: potency means the concentration at half of the fitted maximal effect; nearly all actives have a fitted effect of over 55% in size
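A cellular qHTS used chicken DT40 cells lacking endogenous Tdp1 but carrying stably transfected human TDP1. Compounds were applied without camptothecin, and cell growth kinetics were judged by ATP-dependent luminescence after ≥48 hr.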
TDP1 cell CPT – growth inhibition of DT40 Tdp1-/-;hTDP1 cells with camptothecin (screen for TDP1 inhibitors); chicken DT40 Tdp1-/-;hTDP1 cells + 20 nM CPT, ATP luminescence, 48 h; Potency, µM (highest dose often 46.2 µM), inactives show at the top dose activity change, negative = growth inhibition, hits mostly inhibitors; 420,000 compounds, 12% hits; AID 686979; further: potency means the concentration at half of the fitted maximal effect; nearly all actives have a fitted effect of over 55% in size
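Cell growth measured by CellTiter-Glo luminescence after a minimum 48 h, 37 C compound exposure with 20 nM CPT in Tdp1-knockout DT40 cells stably expressing hTDP1, seeded 400/well; qHTS titration format.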
ELG1 DNA repair – ELG1-dependent DNA repair inhibition; HEK293T ELG1-luciferase reporter, luminescence, 16 h; DNA damage induced by 5-fluorouridine; Potency, µM (doses to about 46.1 µM), inactives show at the highest dose activity change, negative = inhibition, actives largely listed as inhibitors; 330,000 compounds, 2.3% hits; further: potency means the concentration at half of the fitted maximal effect; nearly all actives have a fitted effect of over 55% in size
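Luminescence from the luciferase reporter, measured 30 min after ONE-Glo reagent at room temperature, was the read-out. Beforehand, 2,000 cells per well were exposed for 16 hr at 37 °C to 5-fluorouridine together with compound or vehicle.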
IL1B secr inh – inflammasome signaling inhibition, IL-1 beta readout. 360,000 compounds, 4.7% hits. activity change, % at 57.5 µM. THP-1 LPS/ATP IL-1B secretion, AlphaLISA, 16 h; stronger effect = lower value; in the data active means activity change below about -50%; inconclusive means mostly about -30% to -49%
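THP-1 cells pretreated 1 hr with compounds (up to 57.5 uM final), then stimulated with LPS (250 ng/mL final) plus ATP (1.25 mM final); secreted IL-1B measured by AlphaLISA after 16 hr, decreased signal indicating inhibition.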
RORg inh – ROR gamma (mouse) transcription inhibition. P51450. Drosophila S2 Gal4-RORgamma UAS-luciferase reporter, 20 h. Potency, µM (doses to about 53.6 µM), for inactives: at the top dose activity change, negative = inhibition, most hits filed as inhibitors. 310,000 compounds, 5.4% hits. AID 2551; further: potency means the concentration at half of the fitted maximal effect; nearly all actives have a fitted effect of over 60% in size
Target sequence (P51450 whole entry, looked up, the tested form may be a part): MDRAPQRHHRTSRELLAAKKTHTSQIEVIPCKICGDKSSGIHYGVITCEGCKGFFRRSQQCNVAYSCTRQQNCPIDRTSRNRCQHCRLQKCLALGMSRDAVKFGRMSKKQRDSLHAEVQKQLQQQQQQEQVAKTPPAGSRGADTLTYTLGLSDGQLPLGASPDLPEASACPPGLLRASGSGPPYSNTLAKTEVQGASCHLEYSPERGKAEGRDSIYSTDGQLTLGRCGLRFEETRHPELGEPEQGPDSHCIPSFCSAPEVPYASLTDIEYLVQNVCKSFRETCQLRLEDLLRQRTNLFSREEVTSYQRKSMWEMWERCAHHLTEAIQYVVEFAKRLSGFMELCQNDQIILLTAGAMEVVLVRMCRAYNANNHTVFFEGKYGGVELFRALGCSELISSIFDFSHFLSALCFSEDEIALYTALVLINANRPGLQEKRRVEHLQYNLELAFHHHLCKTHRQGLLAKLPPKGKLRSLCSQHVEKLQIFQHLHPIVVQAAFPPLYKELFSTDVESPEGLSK
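ROR gamma transcriptional activity was tracked as Gal4-UAS luciferase output in stably transfected Drosophila Schneider cells, with compound added 1 hr before 700 uM copper sulfate induction and a 20 hr ambient-temperature incubation.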
Gal4-VP16 FLuc – inhibits Gal4-VP16 luciferase reporter, ROR gamma counter-screen. Drosophila S2 Gal4-VP16 UAS-luciferase, luminescence, 20 h. Potency, µM (titrated, usually from 53.6 µM), inactives show at the highest dose activity, negative = inhibition, most hits filed as inhibitors. 310,000 compounds, 3.5% hits. AID 2546;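 further: Gal4-VP16 expression switched on by copper sulfate through the metallothionein promoter; potency means the concentration at half of the fitted maximal effect; nearly all actives have a fitted effect of over 50% in size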
* = called active by the depositor; i = inactive; ? = inconclusive; . = no result shown; [ ] = another dose, or the depositor's remark. Unless noted, the call rests on the fitted dose curve; in most records, active means well fitted curve in the direction sought with a large enough effect; inconclusive means small, poorly fitted or top-dose-only effect, or another doubt; inactive means no such curve, though single readings can be large; an effect the other way counts as inactive or inconclusive. On the % scale 0 is the no-effect control and ±100 the full control effect.

SMILES	DT40 TDP1 no CPT	TDP1 cell CPT	ELG1 DNA repair	IL1B secr inh	RORg inh	Gal4-VP16 FLuc
Cc1ccc(C(=O)CC(=O)c2ccc(C)cc2O)cc1	18.4µM*	?	?	-11.9	8.91µM*	?
CC1=C(C(=O)N(C(C)C)C(C)C)CC(CC(=O)NC2CC2)C(=O)N1Cc1ccc(F)cc1 (stereo not drawn)	-4.0%	-25.3%	.	19.3	.	.
CNC(=S)NNC(=O)COc1ccccc1C	-0.2%	0.2%	-3.4%	?	7.08µM*	10µM*
CCCS(=O)(=O)N1CCC(C(=O)NCCN(C)Cc2ccccc2)CC1	2.7%	13.6%	0.5%	-4.2	-13.3%	-4.2%
OCCC1CN(Cc2nc(-c3ccc(F)cc3)cs2)CCN1CCc1ccccc1 (stereo not drawn)	?	?	?	-9.7	?	-6.9%
O=C(COc1cccc2cccnc12)N/N=C/c1ccccc1O	10.3µM*	14.6µM*	8.2µM*	91.1	?	-5.3%
CC(C)(C)c1ccccc1NC(=O)c1cnn2c(C(F)F)cc(-c3ccccc3)nc12	-22.9%	-23.8%	.	.	.	.
CCCCNC(=O)CCCN1C(=O)c2ccccc2Sc2ncccc21	?	-26.3%	.	.	.	.
CC(C)c1ccccc1OCC(=O)Nc1ccccc1C(=O)N1CCOCC1	16.4µM*	16.4µM*	-17.1%	-10.7	4.3%	-2.2%
COC(=O)c1ccccc1-c1cc(C)cc2c1OC(CNC(=O)c1cnc(C)cn1)C2 (stereo not drawn)	18.4µM*	-11.6%[9.04 µM]	.	.	.	.
S=c1[nH]nc(CSCc2ccccc2Cl)n1C1CCCCC1	?	?	?	-10.2	0.501µM*	?
COc1ccc(C(=O)c2ccc3oc(-c4ccc(OC)cc4)c(-c4ccc(O)cc4)c3c2)cc1	9.2µM*	?	?	-18.7	.	.
COc1cc(Br)c(CC(=O)NO)cc1OC	-29.3%	-3.2%	.	.	.	.
CN1CCN(CCCNC(=O)c2ccc3c(c2)N(Cc2ccc(F)cc2)CCS3)CC1	?	16.4µM*	19.4%	-8.4	0.0%	-10.9%
O=C(Cc1ccc(Cl)cc1)N/N=C/c1c(Cl)cccc1Cl	?	-19.8%	?	14.4	-5.9%[10 µM]	-9.6%
CCn1nc(C)c(NC(=O)CC23CC4CC(CC(C4)C2)C3)c1C	20.6µM*	?	-0.8%	46.7	?	-49.5%
O=C(Nc1ccccc1)OC[C@H](CN1CCCCC1)OC(=O)Nc1ccccc1	.	.	.	.	26.6%[2.98 µM]	-10.5%[17 µM]
CCC(=O)N1CCc2cc(Br)cc(S(=O)(=O)N3CCCC(C(=O)Nc4cc(C)ccc4OC)C3)c21 (stereo not drawn)	?	-20.8%	.	.	.	.
CC(C)(C)OC(=O)[C@H]1[C@H](c2ccc([N+](=O)[O-])cc2)C2(C(=O)c3ccccc3C2=O)C2c3ccccc3C=NN21 (stereo partly drawn)	18.4µM*	?	3.1%	-27.0	43.0%	-2.7%
CC12CCC(C(=O)N(CSC(=S)N/N=C\c3ccccc3O)C1=O)C2(C)C (stereo not drawn)	14.6µM*	?	?	98.7	?	?
O=C(COC(=O)c1ccc(O)cc1O)c1ccc2c(c1)OCO2	-9.9%	-1.4%	2.1%	18.8	7.08µM*	?
O=C(CNS(=O)(=O)c1ccc(F)cc1)Nc1ccc(C(F)(F)F)cc1	18.4µM*	18.4µM*	?	-23.4	32.5%	-15.2%
CN(CCO)C(=O)c1cn(C2CCCN(Cc3ccc4ccccc4c3)C2)nn1 (stereo not drawn)	-20.2%	-7.4%	.	.	.	.
CCOc1ccc(NC(=O)CCS(=O)(=O)c2ccc(Br)cc2)cc1	23.1µM*	?	0.0%	5.0	2.3%	5.1%
C1CC(=NN=C2CCSCC2)CCS1	-15.0%	9.7%	.	-13.6	.	.
SMILES	DT40 TDP1 no CPT	TDP1 cell CPT	ELG1 DNA repair	IL1B secr inh	RORg inh	Gal4-VP16 FLuc
CCCCC(O)(CCCC)C(=O)NN(C(=O)OCC)c1ccccc1	?	?	-15.4%	-10.0	17.4%	-6.1%
O=C(CSc1nc(C2CC2)nc2ccccc12)N1CCCCC1	?	?	-20.5%	-94.7*	31.6%	4.4%
C[n+]1c2n(c3ccccc31)N=C(c1ccc(Cl)cc1)CS2	0.92µM*	1.16µM*	?	-74.3*	6.6%	-2.6%[0.365 µM]
CC(C)(C)C(=O)Nc1cccc(-c2cc(-c3c(Cl)cccc3Cl)no2)c1	-24.6%	-6.9%	8.2µM*	.	-2.8%	6.8%
COCCNC(=O)C1CCCN(C(=O)Cc2ccc(F)cc2)CC1 (stereo not drawn)	20.0%	-2.1%	.	10.3	.	.
CCc1cc(C(=O)N2CCCC(C(=O)c3ccc(OC)c(F)c3)C2)n(C)n1 (stereo not drawn)	?	?	-20.1%	35.0	-44.4%	-1.7%
c1ccc(N/N=C(\Cc2ncc[nH]2)c2ccccc2)cc1	-1.3%	14.4%	-13.0%	-2.4	?	-8.7%
c1ccc(-c2ccc(C3=Nn4c(nnc4-c4cc(-c5ccccc5)n[nH]4)SC3)cc2)cc1	?	?	-25.5%	61.7	?	-11.4%
CCOC(=O)c1ccc(NC(=O)C2Cc3ccccc3CN2S(=O)(=O)c2ccc(Cl)cc2)cc1 (stereo not drawn)	16.4µM*	?	.	.	.	.
Cc1ccccc1CN1C(=O)C2(OCCCO2)c2ccccc21	?	11.2µM*	15.3%	-8.3	28.1%	3.4%
CCC1CN(C(=O)Nc2ccccc2C(F)(F)F)c2ccccc2S1 (stereo not drawn)	2.6%	-9.9%	.	.	.	.
O=C(CSc1ncnc2sc3c(c12)CCC3)N1CCOCC1	-22.0%	7.0%	5.1%	14.4	20.5%	-21.4%
C=CCNc1nnc(SC2CC(=O)N(c3ccc(OC)cc3)C2=O)s1 (stereo not drawn)	4.61µM*	3.66µM*	9.4%	-11.3	4.47µM*	12.6µM*
O=C(c1ccc(F)cc1)N(Cc1ccccc1)C1CCS(=O)(=O)C1 (stereo not drawn)	-20.7%	-16.7%	3.6%	22.8	3.8%	3.5%
CC(C)(C)S(=O)N1Cc2cc(CO)cc(CCO)c2[C@@H]1CCO (stereo partly drawn)	-4.7%	0.9%	.	16.4	.	.
CCCCN1C(=O)C(O)(CC(=O)c2ccc(C)cc2C)c2cc(Br)ccc21 (stereo not drawn)	16.4µM*	16.4µM*	.	.	.	.
CCC(C)(C)C1CCC2(CC1)NC(=O)N(CC(=O)N(C)CC(=O)Nc1ccccc1C(F)(F)F)C2=O (stereo not drawn)	?	23.1µM*	-1.5%	i	25.2%	-9.8%
Cc1cc(C)n2c(Nc3ccc4c(c3)OCCO4)c(C3CC3)nc2n1	18.4µM*	?	.	69.9	.	.
CCc1nn2c(=O)cc(COC(=O)Cc3ccccc3)nc2s1	0.6%	?	.	.	.	.
